NS1 function inh: qHTS Assay for Inhibitors of Influenza NS1 Protein Function | Potency, µM (doses to about 46.1 µM), for the others: top-dose activity, positive = more growth | 270,000 compounds, 0.4% hits; calls by dose curve; note: potency is the fitted concentration of half-maximal effect; actives are rising curves; nearly all actives have a fitted effect of over 50% in size
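Compounds were scored for reversing the slow growth caused by influenza A NS1 in S. cerevisiae, measured by optical density at 600 nm. Assay medium contained 2% galactose at pH 6.0; NS1-free yeast of the same strain were the positive control.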
Giardia FBPA inh: qHTS Assay for Inhibitors of Fructose-1,6-bisphosphate Aldolase from Giardia Lamblia. A8B2U2. purified Giardia FBPA. Potency, µM (top dose mostly 59.6 µM), for the others: top-dose activity, negative = inhibition, hits mostly inhibitors. 290,000 compounds, 0.71% hits. AID 2451, 2010; note: potency is the fitted concentration of half-maximal effect; % is set by controls: 0 for no effect and ±100 for the full control effect; nearly all actives have a fitted effect of over 55% in size
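40 nM FBPA preincubated 10 min at RT with compound (up to 57.5 uM final), then substrate plus GAPDH/TPI/NAD/arsenate coupling and diaphorase/resazurin added. Fluorescence read after 20 min at RT, 525/598 nm.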
Shiga toxin inh: A qHTS for Small Molecule Inhibitors of Shiga Toxin. Vero cells, Shiga toxin protein synthesis inhibition reporter. 290,000 compounds, 9.2% hits. inhibition, % at 38.7 µM; in the data active = inhibition mostly above about 28%, no sharp cut-off; inactive = mostly below about 43%; note: 0% is about no effect
Cycloheximide cs: Cycloheximide Counterscreen for Small Molecule Inhibitors of Shiga Toxin; cell reporter, cycloheximide protein synthesis inhibition counterscreen; AID 2314, 2010; max response, %; 300,000 compounds, 12% hits; in the data active = max response mostly above about 13%, no sharp cut-off; inactive = mostly below about 14%; note: read at 38.3 µM for the half of the compounds with a filed dose; 0% is about no effect
LmPK inh: qHTS Assay for Inhibitors of Leishmania Mexicana Pyruvate Kinase (LmPK); Q27686; purified LmPK, Kinase-Glo ATP luminescence, 1 h; 290,000 compounds, 0.37% hits; Potency, µM (titrated, usually from 57.5 µM), for the others: at the highest dose activity change, negative = inhibition, hits mostly inhibitors; note: potency is the fitted concentration of half-maximal effect; % is set by controls: 0 for no effect and ±100 for the full control effect
Target sequence (Q27686 whole entry, looked up): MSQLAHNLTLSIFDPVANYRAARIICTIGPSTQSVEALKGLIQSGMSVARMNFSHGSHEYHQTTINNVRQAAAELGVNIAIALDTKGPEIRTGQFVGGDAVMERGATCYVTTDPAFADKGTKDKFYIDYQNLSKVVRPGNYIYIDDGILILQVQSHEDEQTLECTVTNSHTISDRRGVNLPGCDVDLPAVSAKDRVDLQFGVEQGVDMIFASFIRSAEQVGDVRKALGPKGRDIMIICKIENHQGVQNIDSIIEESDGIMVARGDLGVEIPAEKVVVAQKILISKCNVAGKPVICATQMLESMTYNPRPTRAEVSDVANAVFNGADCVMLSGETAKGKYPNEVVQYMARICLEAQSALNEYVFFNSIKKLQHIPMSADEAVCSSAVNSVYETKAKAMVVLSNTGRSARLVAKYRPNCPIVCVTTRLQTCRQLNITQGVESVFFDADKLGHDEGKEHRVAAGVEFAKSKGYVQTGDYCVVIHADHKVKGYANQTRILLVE
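Screened at intermediate enzyme activity to detect both inhibitors and activators: LmPK at 0.1 nM, with a 0.5 nM enzyme column as activation reference. PEP 0.5 mM, ADP 0.1 mM; ATP detected by luminescence after 1 h.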
* = called active by the depositor; [ ] = remark or other dose. Compounds with a hit are over-represented: about 14% of the library has one in this group of screens. Unless noted, calls come from the whole dose curve; as a rule, active = well fitted curve in the direction sought with a large enough effect; inconclusive = small, poorly fitted or top-dose-only effect, or another doubt; inactive = no such curve, though single readings can be large; an effect the other way counts as inactive or inconclusive.

Screening Oc1ccccc1/C=N/N1CCCCC1 returned Giardia FBPA inh -3.7%, Shiga toxin inh 84.9*, Cycloheximide cs 39.5* and LmPK inh -7.7%.
For CCC(C)(C)NC(=O)C(c1ccc(F)cc1)N(Cc1ccc(OC)cc1)C(=O)c1cnccn1 (stereo unspecified) the results were NS1 function inh 0.2%, Giardia FBPA inh -3.2%, Shiga toxin inh 60.4*, Cycloheximide cs 31.3* and LmPK inh -7.2%.
`COc1ccccc1NC(=O)c1cc(S(=O)(=O)NCc2ccccc2)ccc1F` gave Giardia FBPA inh 2.3%, Shiga toxin inh -7.2, Cycloheximide cs -1.0 and LmPK inh -3.0%.
For O=C(NCc1ccco1)C1CC(O)CN1C(=O)Nc1ccccc1 (stereo unspecified) the results were NS1 function inh 0.5%, Giardia FBPA inh 2.0%, Shiga toxin inh -12.7, Cycloheximide cs 9.0 and LmPK inh 2.5%.
Screening CCNC(=O)COC(=O)c1[nH]c(C)c(C(=O)OC)c1C returned Giardia FBPA inh 1.1%, Shiga toxin inh 71.0*, Cycloheximide cs 42.5* and LmPK inh -1.8%.
Cc1cc(C(=O)N/N=C/c2ccccc2)c(C)o1 was read as NS1 function inh -7.1%, Giardia FBPA inh 0.8%, Shiga toxin inh 68.1*, Cycloheximide cs 58.3* and LmPK inh inconclusive.
O=C1c2ccccc2C(=O)N1Cc1cc(-c2ccccc2)no1 was read as NS1 function inh -4.9%, Giardia FBPA inh 1.7%, Shiga toxin inh 27.3*, Cycloheximide cs 19.1* and LmPK inh 2.9%.
Screening COc1ccc(Nc2cc(C)nc(NCc3ccccc3)n2)cc1 returned NS1 function inh -33.8%, Giardia FBPA inh -3.3%, Shiga toxin inh 22.4, Cycloheximide cs 1.4 and LmPK inh 1.1%.
For COc1ccc2cc(CN(CC3CCCO3)S(=O)(=O)c3ccc(C(C)=O)cc3)c(=O)[nH]c2c1 (stereo unspecified) the results were NS1 function inh 5.6%, Giardia FBPA inh 0.9%, Shiga toxin inh 63.5*, Cycloheximide cs 19.3* and LmPK inh 0.6%.
`CC(C)/C(=N\NC(=O)Nc1ccccc1)c1ccccc1` gave NS1 function inh -8.2%, Giardia FBPA inh 7.6%, Shiga toxin inh 26.7, Cycloheximide cs 18.3 and LmPK inh -1.5%.
For O=C(N/N=C/c1cccs1)c1ccc2nc[nH]c2c1 the results were Giardia FBPA inh 15.8%, Shiga toxin inh 49.3, Cycloheximide cs 20.4 and LmPK inh -0.5%.
For c1ccc(-c2cc3nccc(-c4ccccn4)n3n2)cc1 the results were NS1 function inh -9.6%, Giardia FBPA inh 6.0%, Shiga toxin inh 94.0*, Cycloheximide cs 44.6* and LmPK inh -0.7%.
`Cc1ccc(Nc2ncnc3sc(C)c(C)c23)cc1C` gave NS1 function inh -2.3%, Giardia FBPA inh 6.7%, Shiga toxin inh 43.3, Cycloheximide cs 31.0* and LmPK inh 3.0%.
`Cc1cc(C)n2nc(-c3cccc(Br)c3)cc2n1` gave NS1 function inh -21.1%, Giardia FBPA inh -3.1%, Cycloheximide cs 31.8* and LmPK inh -1.5%.
For Cc1ccc(NC(=O)N(Cc2ccco2)Cc2cc3cc(C)cc(C)c3nc2Cl)cc1 the results were NS1 function inh inconclusive, Giardia FBPA inh -5.2%, Shiga toxin inh 48.2*, Cycloheximide cs 26.7* and LmPK inh 9.5%.
Screening O=S(=O)(Nc1ccc(F)cc1)c1ccc(NS(=O)(=O)c2cccs2)cc1 returned NS1 function inh 0.5%, Giardia FBPA inh 8.1%, Shiga toxin inh -3.7, Cycloheximide cs -3.3 and LmPK inh -2.8%.
For CCOc1ccccc1Nc1nc2ccccc2[nH]1 the results were NS1 function inh -11.9%, Giardia FBPA inh -0.3%, Shiga toxin inh 22.1, Cycloheximide cs 17.2* and LmPK inh -0.4%.
C/C(=C\C(=O)c1ccc(Br)cc1)NCc1ccccc1 was read as NS1 function inh -5.7%, Giardia FBPA inh 1.1%, Shiga toxin inh 62.2, Cycloheximide cs 18.7* and LmPK inh -4.5%.
`COc1ccccc1CNC(=O)[C@H](C)NC(=O)C1CCN(C(=O)[C@@H]2CCCN2C(=O)OC(C)(C)C)CC1` gave NS1 function inh -13.6%, Giardia FBPA inh -0.4%, Shiga toxin inh -2.4, Cycloheximide cs -2.7 and LmPK inh -22.3%.
Screening O=C(CSc1nnnn1-c1ccccc1)NC(=O)Nc1ccc2c(c1)OCCO2 returned NS1 function inh 1.1%, Giardia FBPA inh 11.4%, Shiga toxin inh 76.0*, Cycloheximide cs 56.1* and LmPK inh 4.3%.
For c1ccc2c(NCCN3CCOCC3)nc(-c3ccc4c(c3)OCO4)nc2c1 the results were Giardia FBPA inh -8.9%.
For CCCCC(=O)OCc1nc2ccccc2s1 the results were NS1 function inh -4.5%, Giardia FBPA inh 2.4%, Shiga toxin inh 75.8, Cycloheximide cs 27.9* and LmPK inh 1.8%.
For O[C@@H](COc1cccc2ccccc12)CN1CCOCC1 the results were NS1 function inh -2.8%.
For O=C(O/N=C1\CCCc2ccccc21)c1cccc(Cl)c1 the results were NS1 function inh -14.4%, Giardia FBPA inh -2.7%, Shiga toxin inh 7.4, Cycloheximide cs 13.3* and LmPK inh -18.4%.
Screening O=C(Oc1ccccc1)N1CCC[C@@]2(CCN(c3ccccn3)C2)C1 returned Giardia FBPA inh 7.6%.
`O=C(NC1CCCCC1)C1Cc2ccccc2CN1S(=O)(=O)c1ccc(F)cc1` (stereo unspecified) gave NS1 function inh -8.2%, Giardia FBPA inh -4.2%, Shiga toxin inh 3.7, Cycloheximide cs -0.1 and LmPK inh 7.3%.
Screening COc1cc2c(cc1OC)C1O[C@](c3ccsc3)(C2)Oc2cc(-c3ccccc3)oc(=O)c21 returned NS1 function inh 12.6%, Giardia FBPA inh 6.6%[12.9 µM], Shiga toxin inh inactive, Cycloheximide cs -1.0 and LmPK inh -7.4%[11.5 µM].
For O=C(NNc1ccccc1[N+](=O)[O-])Nc1ccc(F)cc1F the results were NS1 function inh 4.1%, Giardia FBPA inh -15.7%, Shiga toxin inh 33.0, Cycloheximide cs 1.3 and LmPK inh -0.9%.
O=C(Cn1nnc2ccccc21)c1ccc(Br)cc1 was read as NS1 function inh -1.5%, Giardia FBPA inh 3.4%, Shiga toxin inh 47.7*, Cycloheximide cs 35.2* and LmPK inh 2.8%.
For Cc1ccc(N(C(=O)c2csnn2)C(C(=O)NC2CCCCC2)c2ccncc2)c(C)c1 (stereo unspecified) the results were NS1 function inh -5.4%, Giardia FBPA inh 1.6%, Shiga toxin inh 7.8, Cycloheximide cs -2.1 and LmPK inh -3.5%.
`CCOC(=O)/C(=N\Nc1cccc(C(F)(F)F)c1)N1CCOCC1` gave Giardia FBPA inh -9.4%, Shiga toxin inh 3.0, Cycloheximide cs -0.9 and LmPK inh 3.2%.
CNC(=O)c1ccsc1NC(=O)c1ccccc1 was read as NS1 function inh -47.9%, Giardia FBPA inh 2.1%, Shiga toxin inh 15.7*, Cycloheximide cs 24.7* and LmPK inh -4.0%.
`COc1ccc(/C=N\NC(=O)c2ccccc2OC)cc1COc1ccccc1C` gave NS1 function inh -5.1%, Giardia FBPA inh 1.7%, Shiga toxin inh 2.7, Cycloheximide cs 7.2 and LmPK inh 0.1%.
For O=C(N/N=C/c1c(O)n(CCc2ccc(F)cc2)c(=O)[nH]c1=O)c1ccccc1 the results were NS1 function inh 9.4%, Giardia FBPA inh -1.4%, Shiga toxin inh 52.8*, Cycloheximide cs 14.0* and LmPK inh 1.8%.
